Assay results: the OligoGym collection

target: KLHL24; assay: pooled miR-30 sensor sort-seq; sequence = guide strand; details: shRNA
Also: reference of the scale not given here.

Row | Sequence | sensor-assay potency score (higher = more potent)
1 | TTACAGGATCGTAGCACTCAGT | -1.07
2 | TTGCCTTGGTCAGTCCACCGGC | -0.546
3 | AAACTTTTCGCTTAGTTGCTGG | -0.446
4 | ATAACATCTGTGAATAAGCGGC | -0.459
5 | TTCAACTGGATCGTAACAGTAT | -0.312
6 | TGGATCATAAGATTGAACCTTA | 0.374
7 | TATTTTTCTATCTCCTACCTAA | 0.015

target: KLHL5; assay: as above; details: shRNA

Row | Sequence | sensor-assay potency score (higher = more potent)
8 | TAGCACTGCAACACCGAACTGT | 0.529
9 | TTATTGTTGCTTTAAGTCCTTA | -0.543
10 | TGTGTGATCACAATCCACCAGC | -0.62
11 | TTTCTCTACATAAATTTGCATA | -0.841
12 | TAATGTCTGACTACTATTGGAA | -0.622
13 | TATCTTTCCACACAGTCTGAGA | -1.09
14 | TAAAATTACATCACACAACTGT | 0.596
15 | TATGCAAATCTGTACAACCTTG | -0.563
16 | TTGACATCTGTGCACACAGTGT | -0.886
17 | TAACATGGGTCGTCTCTCTGGT | 0.867
18 | TTCATTAAAAACTTACAGCATG | -0.802
19 | TTTGACATCAGGCACTTTGTGC | -0.672

target: KLK5; assay: as above; details: shRNA

Row | Sequence | sensor-assay potency score (higher = more potent)
20 | TGAACATTCTCAACATCTCTGG | -0.405
21 | TAGAGAGACACGGTCAGCCCAA | 0.0597
22 | TCTCGGGTAAGCATCCTCGCAC | -0.337
23 | AACATTCTCAACATCTCTGGGA | 0.475
24 | TTCGTGTAGACACCCGGTCTGT | -0.664
25 | ACTCTGAAAACTTTCTTCCTGC | -0.332
26 | TTGATGGGTCTGACATCTTTAG | -1.51
27 | TTTTCTGACTTAGCACGCTGAT | -0.837
28 | TTTCTGACTTAGCACGCTGATA | -1.58
29 | TTGGGCCTTAGCAACAGCGCGG | -0.877
30 | TTGATGATGCGGCTGCTGCTGT | -0.719

target: KPRP; assay: as above; details: shRNA

Row | Sequence | sensor-assay potency score (higher = more potent)
31 | TAGACTGGCACTTCACCTGTGT | 0.425
32 | TTGGTCTCCATGGCCATCCTGA | -0.799
33 | TAGTTGTTGCAGGTAGCCCTTG | -0.668
34 | TTGTCGTGGTAGAGGACGCGGG | -1.43
35 | TCTTAGACTGACATTGAGCCTG | -0.234
36 | TAGACTGACATTGAGCCTGGCC | 0.158
37 | TACTGAGGGAAACAGCTGCTGT | -0.994
38 | TTGAACCACCACTTGGCTCTGG | 0.211
39 | TAGCCCTTGACTGAAACTGGGG | -0.902
40 | TTTCTGTATAACAAACTGGAGC | -1.23
